From PubChem BioAssay AID1159580 (chemical genetic matrix, 2015)
Several values for one entry are separate records, joined by “and”; a condition that tells them apart may be missing. Identical values can stand only once. Hit rate of the full screen: of about 5,500 compounds, about 2,000 (36%) were called active. Another 18% or so got no clear call; they are omitted. Cut-off read from the data, not from the text of the source: active = normalized growth mostly below about 0.91 (no sharp cut-off); inconclusive = no clear call, values can overlap the other calls; inactive = mostly above about 0.92. The list shows a part of the results.

Test: chemical genetic growth profiling, strain panel (AID 1159580);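 note: tested at 20 µM; growth read once vehicle control cultures reached saturation at 30 °C; 1 = growth at the plate median or of vehicle wells; lower values mean less growth of the strain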
Conditions: S. cerevisiae deletion strains, growth OD

Measured: normalized growth

CCC(C(=O)O)c1ccccc1 (configuration not stated)
inactive: locus YAL013W, strain DEP1, active compounds read low 1.01 | locus YAL021C, strain ccr4, active compounds read low 0.973 | locus YAL026C, strain drs2, active compounds read low 0.992 | locus YAL030W, strain snc1, active compounds read low 0.989 | locus YBL061C, strain skt5, active compounds read low 0.999 | locus YBR009C, strain hhf1, active compounds read low 0.991 | locus YBR021W, strain FUR4, active compounds read low 1.01 | locus YBR023C, strain chs3, active compounds read low 0.993 | locus YBR171W, strain sec66, active compounds read low 0.987 | locus YBR229C, strain ROT2, active compounds read low 0.997 | locus YBR231C, strain swc5, active compounds read low 1.01 | locus YBR279W, strain paf1, active compounds read low 1 | locus YCL011C, strain gbp2, active compounds read low 0.979 | locus YCL016C, strain dcc1, active compounds read low 0.982 | locus YCL029C, strain bik1, active compounds read low 1.01 | locus YCL061C, strain MRC1, active compounds read low 0.982 | locus YCL069W, strain vba3, active compounds read low 0.993 | locus YCR088W, strain abp1, active compounds read low 0.988 | locus YDL005C, strain med2, active compounds read low 0.98 | locus YDL035C, strain GPR1, active compounds read low 1.03 | locus YDL040C, strain nat1, active compounds read low 0.988 | locus YDL074C, strain BRE1, active compounds read low 1.02 | locus YDL101C, strain DUN1, active compounds read low 1 | locus YDL134C, strain PPH21, active compounds read low 1 | locus YDL185W, strain tfp1, active compounds read low 0.984 | locus YDL192W, strain arf1, active compounds read low 1 | locus YDR001C, strain nth1, active compounds read low 0.987 | locus YDR069C, strain doa4, active compounds read low 0.999 | locus YDR101C, strain arx1, active compounds read low 0.998 | locus YDR137W, strain rgp1, active compounds read low 0.97 | locus YDR150W, strain NUM1, active compounds read low 1.01 | locus YDR159W, strain sac3, active compounds read low 0.964 | locus YDR162C, strain NBP2, active compounds read low 1.01 | locus YDR195W, strain ref2 0.98 | locus YDR297W, strain sur2, active compounds read low 0.983 | locus YDR318W, strain mcm21, active compounds read low 0.994 | locus YDR334W, strain swr1, active compounds read low 0.975 | locus YDR335W, strain msn5, active compounds read low 1.02 | locus YDR388W, active compounds read low 0.996 | locus YDR392W, strain spt3, active compounds read low 0.991 | locus YDR502C, strain sam2, active compounds read low 1 | locus YEL003W, strain gim4, active compounds read low 0.997 | locus YEL037C, strain rad23, active compounds read low 0.989 | locus YEL061C, strain CIN8 (second series), active compounds read low 0.998 | locus YEL061C, strain CIN8, active compounds read low 1.01 | locus YER015W, strain faa2, active compounds read low 0.992 | locus YER016W, strain bim1, active compounds read low 0.976 | locus YER110C, active compounds read low 1 | locus YER111C, strain swi4, active compounds read low 0.979 | locus YER155C, strain BEM2 (second series), active compounds read low 0.975 | locus YER155C, strain BEM2, active compounds read low 1.01 | locus YER167W, strain BCK2, active compounds read low 1 | locus YFR010W, strain ubp6, active compounds read low 0.995 | locus YGL078C, strain dbp3, active compounds read low 0.979 | locus YGL086W, strain mad1, active compounds read low 0.998 | locus YGL167C, strain pmr1, active compounds read low 1 | locus YGL173C, strain kem1, active compounds read low 0.997 | locus YGL227W, strain vid30, active compounds read low 0.978 | locus YGL240W, strain doc1, active compounds read low 1.02 | locus YGL248W, strain PDE1, active compounds read low 1 | locus YGL253W, strain hxk2, active compounds read low 0.99 | locus YGR078C, strain PAC10, active compounds read low 1.02 | locus YGR135W, strain pre9, active compounds read low 1.03 | locus YGR229C, strain SMI1, active compounds read low 1.01 | locus YGR252W, strain gcn5, active compounds read low 0.976 | locus YHR013C, strain ard1, active compounds read low 0.963 | locus YHR027C, strain rpn1, active compounds read low 1 | locus YHR030C, strain SLT2, active compounds read low 1 and 0.961 | locus YHR079C, strain IRE1 (second series), active compounds read low 1 | locus YHR079C, strain IRE1, active compounds read low 0.959 | locus YHR094C, strain hxt1, active compounds read low 0.997 | locus YHR129C, strain ARP1, active compounds read low 0.995 | locus YHR142W, strain chs7, active compounds read low 1.02 | locus YHR200W, strain rpn10, active compounds read low 1 | locus YIL066C, strain RNR3, active compounds read low 1.01 | locus YIL073C, strain SPO22, active compounds read low 1.03 | locus YIL125W, strain kgd1, active compounds read low 0.971 | locus YIR030C, strain dcg1, active compounds read low 1.01 | locus YJL092W, strain hpr5, active compounds read low 0.979 | locus YJL095W, strain BCK1 (second series), active compounds read low 0.985 | locus YJL095W, strain BCK1, active compounds read low 1.02 and 0.968 | locus YJL115W, strain asf1, active compounds read low 0.984 | locus YJL129C, strain trk1, active compounds read low 0.983 | locus YJL134W, strain LCB3, active compounds read low 1.01 | locus YJL154C, strain vps35, active compounds read low 0.988 | locus YJL164C, strain tpk1, active compounds read low 0.98 | locus YJL166W, strain qcr8, active compounds read low 0.995 | locus YJL168C, strain set2, active compounds read low 0.995 | locus YJL187C, strain SWE1 (second series), active compounds read low 1 | locus YJL187C, strain SWE1, active compounds read low 0.971 | locus YJR043C, strain POL32, active compounds read low 1.03 | locus YJR066W, strain TOR1, active compounds read low 0.887
